Our source for the growth values is PubChem BioAssay (NCI).

The structures appear in SMILES notation. About 83,000 compounds went through this panel and 20% of them were active in at least one assay; those are over-represented in the sample as a whole.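 48-hour exposure, single concentration, 96-well plates; percent growth endpoint where 0 means no net growth. Active: below 10.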 Values without a mark were called inactive. Activity calls are given as the source filed them.

Common to all, as to assay: NCI-60 one-dose screen, 48 h (100 = growth as untreated, 0 = no growth, -100 = all killed)
What all share (conditions): 10 µM unless noted

Assay [1] concerns T-47D breast.
Assay [2] has as its system BT-549 breast.
Assay [3] relates to MDA-MB-435 melanoma.
Assay [4] relates to SW-620 colon.
Assay [5] has as its system MCF7 breast.
The subject of assay [6] is HCC-2998 colon.
Assay [7] deals with KM12 colon.
The subject of assay [8] is HCT-116 colon.

On to `O=C1c2c(c3c4cc(Br)ccc4[nH]c3c3ccc4ccccc4c23)C(=O)N1CCN1CCNCC1`, for which the growth in assay [1] is 61.8%; in assay [2], 87.6%; in assay [3], 92.5%; in assay [4], -58.4% (active); in assay [5], -73.7% (active); in assay [6], 51.5%. Moreover, the growth in assay [7] is 88.6%.
On to `Nc1nc(N)c2c(n1)NC(c1ccccc1)CC(c1ccc(Nc3nc(NCCO)nc(Nc4ccc(Cl)cc4)n3)cc1)=N2` (configuration not stated), for which the growth in assay [1] is 62.1%; in assay [2] it was 79.3%; in assay [3], 41.8%; in assay [4], -83.3% (active); in assay [5], -71.3% (active); in assay [7], 47%.
For the molecule `Cc1ccc(NC(=O)c2ccc(CN3CCN(C)CC3)c(I)c2)cc1Oc1ccc(-c2[nH]nc3ncnc(N)c23)cc1`, the growth is 112% in assay [1]; 103% in assay [2]; -67.3% (active) in assay [4]; -27% (active) in assay [5]; -26.6% (active) in assay [8]; 108% in assay [6]. The growth in assay [7] was 20.7%.
Consider `N#Cc1c(NC(=O)c2ccc(F)c(Cl)c2)sc2c1CCC(=O)C2`, for which the growth in assay [1] was -18.3% (active); in assay [2], 2.09% (active); in assay [4] it was -24% (active); in assay [5] it was 4.86% (active); in assay [8], 0.878% (active); in assay [6], 25.8%. The growth in assay [7] was 4.23% (active).
Consider `C=CCn1c(SCC(=O)Nc2cccc(C(=O)/C=C/c3cc(OC)c(OC)c(OC)c3)c2)nc2ccccc2c1=O`, for which the growth in assay [1] was 66.4%; in assay [2], 75.9%; in assay [4], 3.18% (active); in assay [5], 18.2%; in assay [8], -26.4% (active); in assay [6], 82.5%. In addition, the growth in assay [7] was 46.3%.
As for `CCC(=O)Nc1ccc(-c2nc(-c3cccc(O)c3)c(-c3ccnc(Br)c3)[nH]2)cc1`, the growth in assay [1] was 26.4%; in assay [2] it was 74.1%; in assay [4], 84.7%; in assay [5], 13.3%; in assay [8], 55.9%; in assay [6], 95.8%. The growth in assay [7] was 58.9%.
Consider `C#C[C@]1(O)CC[C@H]2[C@@H]3CC=C4c5sc(Nc6cc(OC)ccc6OC)nc5CC[C@]4(C)[C@H]3CC[C@@]21C`, for which the growth in assay [1] was 22.8%; in assay [2], 30.2%; in assay [4], 18.4%; in assay [5], -2.69% (active); in assay [8], 19.3%; in assay [6], 62.4%. The growth in assay [7] is 24.6%.
`CCCCSc1nnc(-c2ccc(-c3ccc(Cl)cc3)nc2C)o1`: the growth in assay [1] was 92.8%; in assay [3] it was 102%; in assay [4] it was 101%; in assay [5], 85.8%; in assay [8], 98%; in assay [6], 100%. Besides, the growth in assay [7] is 103%.
For `CN(C)C(=O)C1=NC(CO)C(=O)N(c2ccc(Cl)cc2)N1` (configuration not stated), the growth in assay [1] is 98.6%; in assay [2] it was 99.2%; in assay [4] it was 103%; in assay [5] it was 95.6%; in assay [8] it was 88.3%; in assay [7] it was 98.2%.
On to `O=C(Nc1ccc(-c2nc(-c3cccc(O)c3)c(-c3ccnc(Br)c3)[nH]2)cc1)c1ccccc1`, for which the growth was -6.8% (active) in assay [1]; 40.6% in assay [2]; 10.5% in assay [4]; 0.42% (active) in assay [5]; 18.1% in assay [8]; 26.3% in assay [6]. Besides, the growth in assay [7] was 12.9%.
Consider `CNC(=O)c1cc(Oc2ccc3nc(NC(=O)c4ccc(CN5CCN(C)CC5)c(C(F)(F)F)c4)sc3c2)ccn1`, for which the growth in assay [1] is 38%; in assay [3], 53.9%; in assay [4], 11.4%; in assay [5] it was 28.9%; in assay [8], 31.7%; in assay [6], 70.5%. Besides, the growth in assay [7] was 46.8%.
For `COc1ccc([C@@H]2[C@@H](O)C(=O)N2c2cc(OC)c(OC)c(OC)c2)cc1`, the growth in assay [1] was 67.1%; in assay [2] it was -13.4% (active); in assay [4], 19.4%; in assay [5], 11.9%; in assay [8] it was 3.82% (active); in assay [6], 21.8%. Moreover, the growth in assay [7] is 14%.
In the case of `C#CCOc1ccc(/C=N/Nc2nc(-c3cc4cc(Br)cc(Br)c4oc3=O)cs2)cc1`, the growth in assay [1] is 88.6%; in assay [3], 91.8%; in assay [4], 104%; in assay [5] it was 65.9%; in assay [8] it was 91.8%; in assay [6], 108%. Further, the growth in assay [7] is 88%.
Regarding `COc1ccc([C@H]2[C@H](O)C(=O)N2c2cc(OC)c(OC)c(OC)c2)cc1O`, the growth is 75.8% in assay [1]; -9.8% (active) in assay [2]; 17% in assay [4]; 8.66% (active) in assay [5]; -8.58% (active) in assay [8]; 19.5% in assay [6]. In addition, in assay [7], the growth is 13.1%.
For `O=c1oc2ccc(-c3ccc(F)cc3F)cc2c(=O)n1-c1ccc(F)c(F)c1`, the growth is 9.12% (active) in assay [1]; -2.01% (active) in assay [2]; 12.7% in assay [4]; 2.02% (active) in assay [5]; 6.87% (active) in assay [8]; 3.33% (active) in assay [7].
